Results filed as inconclusive are left out. Activity calls are given as the source filed them. Rule for the calls: active = hit-call score of the fitted dose curve at least 0.9, where 1 is the maximum; inconclusive = response in the unintended direction; inactive = score below 0.9.

guinea pig Leukotriene D4 Receptor (LTD4), CYSLTR1 (gene 100135514), sequence (Q2NNR5 whole entry, looked up): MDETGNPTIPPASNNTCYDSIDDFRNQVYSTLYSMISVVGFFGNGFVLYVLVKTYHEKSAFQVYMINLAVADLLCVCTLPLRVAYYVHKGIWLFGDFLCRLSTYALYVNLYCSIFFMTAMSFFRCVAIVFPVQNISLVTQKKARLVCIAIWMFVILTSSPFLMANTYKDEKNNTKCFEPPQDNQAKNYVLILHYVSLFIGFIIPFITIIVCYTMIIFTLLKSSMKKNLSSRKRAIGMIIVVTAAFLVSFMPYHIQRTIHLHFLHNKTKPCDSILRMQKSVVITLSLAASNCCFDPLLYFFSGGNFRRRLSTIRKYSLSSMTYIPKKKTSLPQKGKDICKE
human Opioid Receptor Mu (Opiate Mu), OPRM1 (gene 4988), sequence (P35372 whole entry, looked up): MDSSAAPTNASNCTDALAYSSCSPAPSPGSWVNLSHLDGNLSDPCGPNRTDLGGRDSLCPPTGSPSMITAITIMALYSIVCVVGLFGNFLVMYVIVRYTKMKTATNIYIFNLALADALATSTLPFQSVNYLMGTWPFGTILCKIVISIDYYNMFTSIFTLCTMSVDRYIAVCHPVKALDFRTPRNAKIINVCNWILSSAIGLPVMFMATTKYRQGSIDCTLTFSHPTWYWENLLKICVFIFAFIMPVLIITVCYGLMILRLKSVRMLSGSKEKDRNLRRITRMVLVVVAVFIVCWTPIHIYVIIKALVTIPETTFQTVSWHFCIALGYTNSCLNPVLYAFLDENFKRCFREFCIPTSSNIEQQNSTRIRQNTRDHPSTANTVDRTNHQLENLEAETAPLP
human Thromboxane A2 Receptor (TXA2), TBXA2R (gene 6915), sequence (P21731 whole entry, looked up): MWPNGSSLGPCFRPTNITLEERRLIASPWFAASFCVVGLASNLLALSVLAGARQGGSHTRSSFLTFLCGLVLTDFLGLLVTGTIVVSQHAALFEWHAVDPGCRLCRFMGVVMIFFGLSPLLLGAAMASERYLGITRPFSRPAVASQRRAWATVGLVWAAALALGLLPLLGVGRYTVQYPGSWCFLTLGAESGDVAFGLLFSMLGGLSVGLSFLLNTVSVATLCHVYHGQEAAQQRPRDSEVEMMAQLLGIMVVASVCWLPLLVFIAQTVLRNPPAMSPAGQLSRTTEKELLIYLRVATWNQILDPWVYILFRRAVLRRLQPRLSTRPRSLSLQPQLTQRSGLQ
Muscarinic acetylcholine receptor M2 (Homo sapiens), sequence (P08172 whole entry, looked up): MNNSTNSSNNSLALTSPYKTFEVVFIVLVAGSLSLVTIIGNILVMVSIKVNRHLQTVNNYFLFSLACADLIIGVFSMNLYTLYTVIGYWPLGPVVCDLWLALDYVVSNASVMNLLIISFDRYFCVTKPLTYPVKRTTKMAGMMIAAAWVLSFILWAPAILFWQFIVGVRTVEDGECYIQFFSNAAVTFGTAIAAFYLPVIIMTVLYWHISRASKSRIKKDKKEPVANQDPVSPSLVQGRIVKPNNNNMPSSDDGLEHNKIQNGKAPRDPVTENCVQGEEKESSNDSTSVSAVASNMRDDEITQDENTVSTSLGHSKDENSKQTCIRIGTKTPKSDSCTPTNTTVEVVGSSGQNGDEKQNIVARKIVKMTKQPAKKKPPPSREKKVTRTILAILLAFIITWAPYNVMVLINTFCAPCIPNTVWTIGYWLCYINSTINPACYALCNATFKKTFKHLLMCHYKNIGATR
human Matrix Metalloproteinase-9 (MMP9), MMP9 (gene 4318), sequence (P14780 whole entry, looked up): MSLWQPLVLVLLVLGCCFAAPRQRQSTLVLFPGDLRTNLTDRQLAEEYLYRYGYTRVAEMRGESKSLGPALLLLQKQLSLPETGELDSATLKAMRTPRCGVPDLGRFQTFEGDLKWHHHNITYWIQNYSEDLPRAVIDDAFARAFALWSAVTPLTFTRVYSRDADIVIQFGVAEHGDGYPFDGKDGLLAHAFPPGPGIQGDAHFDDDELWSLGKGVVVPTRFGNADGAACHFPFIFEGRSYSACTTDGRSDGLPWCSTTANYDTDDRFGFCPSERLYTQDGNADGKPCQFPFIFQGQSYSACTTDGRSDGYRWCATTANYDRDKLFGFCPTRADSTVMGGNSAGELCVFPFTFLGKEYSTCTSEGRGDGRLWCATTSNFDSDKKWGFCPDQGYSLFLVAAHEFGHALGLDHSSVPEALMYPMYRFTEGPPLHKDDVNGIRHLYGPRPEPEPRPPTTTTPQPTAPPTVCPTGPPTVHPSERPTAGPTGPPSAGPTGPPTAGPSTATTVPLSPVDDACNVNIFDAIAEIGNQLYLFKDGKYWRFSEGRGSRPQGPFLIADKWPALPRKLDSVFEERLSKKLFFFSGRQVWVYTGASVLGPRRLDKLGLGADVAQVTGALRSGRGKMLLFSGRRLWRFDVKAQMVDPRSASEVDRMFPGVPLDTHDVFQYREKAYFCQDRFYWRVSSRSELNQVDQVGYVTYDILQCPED
D(1A) dopamine receptor (Homo sapiens), sequence (P21728 whole entry, looked up): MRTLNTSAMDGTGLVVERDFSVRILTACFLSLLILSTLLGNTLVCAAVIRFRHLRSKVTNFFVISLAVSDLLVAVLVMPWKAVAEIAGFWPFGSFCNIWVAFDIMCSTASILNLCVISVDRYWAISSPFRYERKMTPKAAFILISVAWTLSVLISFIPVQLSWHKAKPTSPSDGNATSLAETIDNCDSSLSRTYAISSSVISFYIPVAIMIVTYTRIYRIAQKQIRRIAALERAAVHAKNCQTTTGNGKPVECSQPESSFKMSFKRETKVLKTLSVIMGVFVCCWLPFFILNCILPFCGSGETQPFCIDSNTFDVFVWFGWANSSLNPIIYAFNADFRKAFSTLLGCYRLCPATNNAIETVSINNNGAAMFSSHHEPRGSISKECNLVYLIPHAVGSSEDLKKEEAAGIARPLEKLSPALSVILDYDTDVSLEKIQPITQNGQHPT

The first test addresses human Matrix Metalloproteinase-9 (MMP9), MMP9 (gene 4318) (UniProt P14780). As to the kind of experiment: NVS_ENZ_hMMP9: NovaScreen (NVS) Enzymatic Assay for human Matrix Metalloproteinase-9 (MMP9) (AID 2283190).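 Note: cell-free recombinant MMP9 protease activity read by fluorescent substrate signal; active means inhibition seen as loss of fluorescence signal versus DMSO.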 Summed up:
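Screening concentration 25 uM, duplicate wells, then dose series for confirmation. Cell-free enzymatic reaction measured by fluorescence intensity 1 h post-dosing; decreased signal versus DMSO taken as activity.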
In the case of `CC1CCC(C(C)CS)CC1S` (stereo not given), the AC50 was 0.997 µM (active).

As to `Clc1ccc(Cl)c(Cl)c1Cl`, the AC50 was 6.22 µM (active).

For the molecule `CC(=O)OCCOC(C)=O`, the AC50 is 14.9 µM (active).

With `CNC[C@H](O)c1cccc(O)c1`, the AC50 was 10.6 µM (active).

For the molecule `CCCCCCCCC`, the AC50 is 25 µM (active).

In another test the target is sheep Cyclooxygenase-1 (Cox1), PTGS1 (gene 443551) (UniProt P05979). As to the kind of experiment: NVS_ENZ_oCOX1: NovaScreen (NVS) Enzymatic Assay for sheep Cyclooxygenase-1 (Cox1) (AID 2283239).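 Note: actives reduce cyclooxygenase activity so potencies are for inhibitors.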 The method in brief: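 Native ovine seminal vesicle protein serves as enzyme source in this biochemical assay. Colorimetric signal is recorded 0.66 h after chemical addition, and decreases versus the DMSO control define activity.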
sheep Cyclooxygenase-1 (Cox1), PTGS1 (gene 443551), sequence (P05979 whole entry, looked up): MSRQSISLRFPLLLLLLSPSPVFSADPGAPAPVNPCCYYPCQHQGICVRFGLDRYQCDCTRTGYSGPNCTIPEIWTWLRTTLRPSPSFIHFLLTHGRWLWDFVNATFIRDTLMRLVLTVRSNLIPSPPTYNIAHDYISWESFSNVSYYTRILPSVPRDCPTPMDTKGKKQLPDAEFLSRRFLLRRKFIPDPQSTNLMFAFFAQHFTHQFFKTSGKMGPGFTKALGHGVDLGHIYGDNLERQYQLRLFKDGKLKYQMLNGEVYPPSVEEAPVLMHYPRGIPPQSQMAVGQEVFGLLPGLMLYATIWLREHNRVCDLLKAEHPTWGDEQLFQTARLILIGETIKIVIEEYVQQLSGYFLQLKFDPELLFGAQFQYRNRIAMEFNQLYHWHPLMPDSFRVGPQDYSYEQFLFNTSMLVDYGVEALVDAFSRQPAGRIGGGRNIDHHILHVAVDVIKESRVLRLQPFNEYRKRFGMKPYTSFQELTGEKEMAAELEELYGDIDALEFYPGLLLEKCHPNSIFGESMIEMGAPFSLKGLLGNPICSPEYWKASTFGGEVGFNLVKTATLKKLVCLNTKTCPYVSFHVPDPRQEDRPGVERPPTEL
For `CC1CCC(C(C)CS)CC1S` (stereo not given), the AC50 was 25 µM (active).

Consider `O=C(O)CN(CCN(CC(=O)O)CC(=O)O)CCN(CC(=O)O)CC(=O)O`, for which the call was inactive.

Consider `CCCCCC(CO)CCC` (stereo not given), for which the AC50 was 0.00229 µM (active).

`CC(C)(CO)[N+](=O)[O-]`: the call was inactive.

Regarding `CC(C)=CCO`, the call was inactive.

`O=c1[nH]nnc2ccccc12`: the AC50 was 0.401 µM (active).

`CCCCCCCCC`: the molecule was called inactive.

A further test has as its target guinea pig Leukotriene D4 Receptor (LTD4), CYSLTR1 (gene 100135514) (UniProt Q2NNR5). As to the kind of experiment: NVS_GPCR_gLTD4: NovaScreen (NVS) G Protein-Coupled Receptor Assay for guinea pig Leukotriene D4 Receptor (LTD4) (AID 2283248). The method in brief:
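Guinea pig lung membrane preparation; bound radioligand measured by filter scintillation after 1 h, loss of signal versus DMSO marking displacement. Compounds tested at 25 uM in duplicate, hits retested to max 50 uM.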
For `CC(=O)/C=C/C1=C(C)CCCC1(C)C`, the result was inactive.

Regarding `Cc1ccc(O)c(C(C)(C)C)c1`, the outcome was inactive.

As to `Clc1ccc(Cl)c(Cl)c1Cl`, the molecule was classed as inactive.

For the molecule `CCCOCC(C)O` (stereo not given), the AC50 was 7.91 µM (active).

Another test deals with human Adenosine A2a Receptor (AdoRA2a), ADORA2A (gene 135) (UniProt P29274). As to the kind of experiment: NVS_GPCR_hAdoRA2a: NovaScreen (NVS) G Protein-Coupled Receptor Assay for human Adenosine A2a Receptor (AdoRA2a) (AID 2283256). On the procedure: NVS_GPCR_hAdoRA2a is a biochemical, single-readout assay that uses extracted gene-proteins from HEK293 in a cell-free assay. Measurements were taken 1.5 hours after chemical dosing in a 96-well plate.NVS_GPCR_hAdoRA2a is one of one assay component(s) measured or calculated from the NVS_GPCR_hAdoRA2a assay. It is designed to make measurements of radioligand binding, a form of binding reporter, as detected with scintillation counting signals by Filter-based radiodetection technology.Data from the assay component NVS_GPCR_hAdoRA2a was analyzed into 1 assay endpoint. This assay endpoint, NVS_GPCR_hAdoRA2a, was analyzed in the positive analysis fitting direction relative to DMSO as the negative control and baseline of activity. Using a type of binding reporter, loss-of-signal activity can be used to understand changes in the binding as they relate to the gene ADORA2A. Furthermore, this assay endpoint can be referred to as a primary readout, because the performed assay has only produced 1 assay endpoint. To generalize the intended target to other relatable targets, this assay endpoint is annotated to the gpcr intended target family, where the subfamily is rhodopsin-like receptor.
human Adenosine A2a Receptor (AdoRA2a), ADORA2A (gene 135), sequence (P29274 whole entry, looked up): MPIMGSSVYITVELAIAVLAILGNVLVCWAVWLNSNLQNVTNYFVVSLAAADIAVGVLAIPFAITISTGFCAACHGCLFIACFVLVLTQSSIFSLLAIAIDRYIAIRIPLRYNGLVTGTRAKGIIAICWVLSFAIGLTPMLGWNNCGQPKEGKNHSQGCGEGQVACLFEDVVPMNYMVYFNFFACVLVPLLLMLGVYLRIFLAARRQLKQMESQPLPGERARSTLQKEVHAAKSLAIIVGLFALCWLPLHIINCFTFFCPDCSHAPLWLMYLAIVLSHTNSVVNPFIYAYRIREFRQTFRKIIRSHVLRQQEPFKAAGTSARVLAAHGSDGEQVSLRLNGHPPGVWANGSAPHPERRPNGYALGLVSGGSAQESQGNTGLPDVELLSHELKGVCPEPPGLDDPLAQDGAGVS
Binding assays used specific radioligands (tritiated, iodinated) with non-radioactive competitive displacement ligands in agonist or antagonist protocols (as indicated) and various reference compounds and inhibitors to titrate specific binding to receptors and transporters. Most enzyme assays (CYPs, kinases, phosphatases, proteases, HDACs) used recombinant protein and specific substrates (fluorescence mostly, some colorimetric and radioactive) and inhibitors, followed by a biochemical separation of substrate and product. All assays for the biochemical HTS were initially run in duplicate at a single concentration (10 uM for CYP450 assays and 25 uM for all others). […] Each assay was run with positive and negative controls, and concurrent controls on every plate. […]
Regarding `O=C(O)C[C@H](O)C[C@H](O)/C=C/c1c(C2CC2)nc2ccccc2c1-c1ccc(F)cc1`, the call was inactive.

For the molecule `Nc1cc([N+](=O)[O-])ccc1Cl`, the call was inactive.

On to `NC(=O)c1ccccc1Cl`, for which the outcome was inactive.

For a further test, the target named is D(1A) dopamine receptor (Homo sapiens) (UniProt P21728). As to the kind of experiment: NVS_GPCR_hDRD1: NovaScreen (NVS) G Protein-Coupled Receptor Assay for human Dopamine Receptor D1 (DRD1) (AID 2283269). The method in brief:
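Extracted HEK293 DRD1 is incubated 1 h with compound and a tritiated or iodinated radioligand, then filtered and counted. Screening runs 25 uM in duplicate with on-plate positive and negative controls.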
For `Cc1ccc2n[nH]nc2c1`, the result was inactive.

For `CC(C)c1ccc(C(C)C)cc1`, the result was inactive.

Consider `CCCCNC(=O)NS(=O)(=O)c1ccc(C)cc1`, for which the result was inactive.

The target of another test is Muscarinic acetylcholine receptor M2 (Homo sapiens) (UniProt P08172). As to the kind of experiment: NVS_GPCR_hM2: NovaScreen (NVS) G Protein-Coupled Receptor Assay for human Muscarinic, M2 Receptor (AID 2283273). The method in brief:
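Filter-based radiodetection read bound radioligand 1 h after dosing CHO-derived membrane protein. Single-concentration duplicates (25 uM) first, then concentration-response for actives; signal loss versus DMSO scored.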
Turning to `CN(CCOc1ccc(CC2SC(=O)NC2=O)cc1)c1ccccn1` (stereo not given), the concentration at half-maximal activity (AC50) is 13.2 µM (active).

As to `CC(C)(CO)[N+](=O)[O-]`, the call was inactive.

As to `CNC[C@H](O)c1cccc(O)c1`, the AC50 was 29.7 µM (active).

The next test addresses human Thromboxane A2 Receptor (TXA2), TBXA2R (gene 6915) (UniProt P21731). As to the kind of experiment: NVS_GPCR_hTXA2: NovaScreen (NVS) G Protein-Coupled Receptor Assay for human Thromboxane A2 Receptor (TXA2) (AID 2283282).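 Note: actives reduce bound radioligand signal relative to DMSO baseline.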 The method in brief:
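Biochem binding, human platelets, cell-free; competitive radioligand displacement; 1 h; filter radiodetection. 25 uM duplicate primary, conc. series secondary; DMSO neg. ctrl.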
As to `CN(CCOc1ccc(CC2SC(=O)NC2=O)cc1)c1ccccn1` (stereo not given), the concentration at half-maximal activity (AC50) was 1.45 µM (active).

As to `CCCCOCCOCCOCCOCCO`, the molecule was called inactive.

Consider `O=C1CCc2ccccc2O1`, for which the molecule was classed as inactive.

On to `CCCCCCCCCC=O`, for which the result was inactive.

Consider `BrC1CCC(Br)C(Br)CCC(Br)C(Br)CCC1Br` (stereo not given), for which the AC50 was 11.1 µM (active).

Take `CCCCCCCCC=O`: the call was inactive.

Another test concerns the target human Opioid Receptor Mu (Opiate Mu), OPRM1 (gene 4988) (UniProt P35372). As to the kind of experiment: NVS_GPCR_hOpiate_mu: NovaScreen (NVS) G Protein-Coupled Receptor Assay for human Opioid Receptor Mu (Opiate Mu) (AID 2283290).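 Note: hits lower bound tracer signal versus DMSO meaning displacement of the ligand.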 Summed up: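 Here, radioligand binding to CHO-extracted receptor was measured after 2.5 h using filter-based scintillation detection. Initial single-concentration screening used 25 uM in duplicate with plate controls; confirmed actives went to concentration-response testing.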
Take `Nc1cc([N+](=O)[O-])ccc1Cl`: the molecule was classed as inactive.

Turning to `CCc1c(C)cc(N)c(CC)c1N`, the AC50 is 13 µM (active).

For `Cc1ccc2sc3cccc(C)c3c2c1`, the result was inactive.

Consider `CCCOCC(C)O` (stereo not given), for which the AC50 was 14.8 µM (active).

Broadly, the AC50 is the concentration giving half of the maximal activity seen.

These data come from PubChem BioAssay (EPA / NIEHS).
